Measurements published in PubChem BioAssay (EPA / NIEHS).
A structure can be active in one record and inactive in another. Active and inactive are the calls of the source. The calls were made as follows: active = hit-call score of the fitted dose curve at least 0.9, where 1 is the maximum; inactive = score below 0.9.

What was measured:
[1] = read-out: Tissue plasminogen activator (tPA), PLAT (gene 5327); test: BSK_BE3C_tPA: BioMAP Diversity Plus: BE3C Assay for Tissue plasminogen activator (tPA) Biomarker Activity (AID 2283041); settings: primary human bronchial epithelial cells; actives raise or lower the signal
Outline: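 Human primary bronchial epithelial cells were dosed with chemical and tPA biomarker levels measured by ELISA 24 hours later. Activity was fitted bidirectionally against DMSO as negative control and baseline.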

[2] = read-out: Interleukin-8 (IL8), CXCL8 (gene 3576); test: BSK_CASM3C_IL8: BioMAP Diversity Plus: CASM3C Assay for Interleukin-8 (IL8) Biomarker Activity (AID 2283042); settings: primary human coronary artery smooth muscle cells; actives raise or lower the signal;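 also: IL-8 protein level quantified by ELISA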
[3] = read-out: Human Leukocyte Antigen - DR isotype (HLADR), HLA-DRA (gene 3122); test: BSK_CASM3C_HLADR: BioMAP Diversity Plus: CASM3C Assay for Human Leukocyte Antigen - DR isotype (HLADR) Biomarker Activity (AID 2283043); settings: primary human coronary artery smooth muscle cells; actives raise or lower the signal;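 also: cell-surface HLA-DR protein level quantified by ELISA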
[4] = read-out: Macrophage colony-stimulating factor (MCSF), CSF1 (gene 1435); test: BSK_CASM3C_MCSF: BioMAP Diversity Plus: CASM3C Assay for Macrophage colony-stimulating factor (MCSF) Biomarker Activity (AID 2283044); settings: primary human coronary artery smooth muscle cells; actives raise or lower the signal;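 also: M-CSF protein amount quantified by ELISA after 24 h exposure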
[5] = read-out: Low-density lipoprotein receptor (LDLR), LDLR (gene 3949); test: BSK_CASM3C_LDLR: BioMAP Diversity Plus: CASM3C Assay for Low-density lipoprotein receptor (LDLR) Biomarker Activity (AID 2283045); settings: primary human coronary artery smooth muscle cells; actives raise or lower the signal;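 also: LDLR protein level on the cell surface quantified by ELISA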
[6] = read-out: Monocyte Chemoattractant Protein-1 (MCP1), CCL2 (gene 6347); test: BSK_CASM3C_MCP1: BioMAP Diversity Plus: CASM3C Assay for Monocyte Chemoattractant Protein-1 (MCP1) Biomarker Activity (AID 2283046); settings: primary human coronary artery smooth muscle cells; actives raise or lower the signal;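 also: MCP-1 level quantified by ELISA 24 h after dosing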
[7] = BSK_CASM3C_Proliferation: Cell Proliferation Assessment in the BioMAP Diversity Plus: CASM3C Assay (AID 2283047); settings: primary human coronary artery smooth muscle cells;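 also: sulforhodamine B total protein stain as relative cell number at 560 nm; sub-confluent cells exposed 48 h before staining; fitted both ways against DMSO so gain or loss of cell number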
[8] = read-out: Monokine induced gamma interferon (MIG), CXCL9 (gene 4283); test: BSK_CASM3C_MIG: BioMAP Diversity Plus: CASM3C Assay for Monokine induced gamma interferon (MIG) Biomarker Activity (AID 2283048); settings: primary human coronary artery smooth muscle cells; actives raise or lower the signal;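 also: MIG protein level measured by ELISA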
[9] = read-out: serum amyloid A (SAA), SAA1 (gene 6288); test: BSK_CASM3C_SAA: BioMAP Diversity Plus: CASM3C Assay for serum amyloid A (SAA) Biomarker Activity (AID 2283049); settings: primary human coronary artery smooth muscle cells; actives raise or lower the signal;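 also: SAA protein level quantified by ELISA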
[10] = BSK_CASM3C_SRB: Viability Assessment in the BioMAP Diversity Plus: CASM3C Assay (AID 2283050); settings: primary human coronary artery smooth muscle cells
[11] = read-out: Thrombomodulin, THBD (gene 7056); test: BSK_CASM3C_Thrombomodulin: BioMAP Diversity Plus: CASM3C Assay for Thrombomodulin Biomarker Activity (AID 2283051); settings: primary human coronary artery smooth muscle cells; actives raise or lower the signal;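 also: thrombomodulin protein level measured by ELISA 24 h after dosing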
[12] = read-out: Tissue Factor, F3 (gene 2152); test: BSK_CASM3C_TissueFactor: BioMAP Diversity Plus: CASM3C Assay for Tissue Factor Biomarker Activity (AID 2283052); settings: primary human coronary artery smooth muscle cells; actives raise or lower the signal;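 also: cell surface tissue factor protein level read by ELISA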
[13] = read-out: Interferon-gamma inducible Protein 10 (IP10), CXCL10 (gene 3627); test: BSK_hDFCGF_IP10: BioMAP Diversity Plus: hDFCGF Assay for Interferon-gamma inducible Protein 10 (IP10) Biomarker Activity (AID 2283053); settings: primary human foreskin fibroblasts; actives raise or lower the signal
Outline: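 Human foreskin fibroblast primary cells (hDFCGF system) were dosed with chemical and assayed at 24 h; IP-10 measured by ELISA. Activity fitted bidirectionally relative to DMSO negative control as baseline.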

[14] = read-out: Urokinase-type plasminogen activator receptor (uPAR), PLAUR (gene 5329); test: BSK_CASM3C_uPAR: BioMAP Diversity Plus: CASM3C Assay for Urokinase-type plasminogen activator receptor (uPAR) Biomarker Activity (AID 2283054); settings: primary human coronary artery smooth muscle cells; actives raise or lower the signal;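 also: cell-surface uPAR protein level quantified by ELISA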
[15] = read-out: Vascular cell adhesion molecule 1 (VCAM1), VCAM1 (gene 7412); test: BSK_CASM3C_VCAM1: BioMAP Diversity Plus: CASM3C Assay for Vascular cell adhesion molecule 1 (VCAM1) Biomarker Activity (AID 2283055); settings: primary human coronary artery smooth muscle cells; actives raise or lower the signal;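 also: VCAM-1 protein level quantified by ELISA on the cells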
[16] = read-out: Epidermal growth factor receptor (EGFR), EGFR (gene 1956); test: BSK_hDFCGF_EGFR: BioMAP Diversity Plus: hDFCGF Assay for Epidermal growth factor receptor (EGFR) Biomarker Activity (AID 2283057); settings: primary human foreskin fibroblasts; actives raise or lower the signal
Outline: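 Primary human foreskin fibroblasts were exposed to compound for 24 h, after which cell-surface EGFR was quantified by ELISA. Activity was fitted bidirectionally against the DMSO negative control as baseline.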

[17] = read-out: Interleukin-8 (IL8), CXCL8 (gene 3576); test: BSK_hDFCGF_IL8: BioMAP Diversity Plus: hDFCGF Assay for Interleukin-8 (IL8) Biomarker Activity (AID 2283058); settings: primary human foreskin fibroblasts; actives raise or lower the signal
Outline: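 Primary human foreskin fibroblasts (hDFCGF system) dosed with chemical; IL-8 measured by ELISA 24 hours later. Bidirectional curve fitting relative to DMSO baseline; cytotoxicity tracked in parallel cultures by SRB total protein staining.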

[18] = read-out: Macrophage colony-stimulating factor (MCSF), CSF1 (gene 1435); test: BSK_hDFCGF_MCSF: BioMAP Diversity Plus: hDFCGF Assay for Macrophage colony-stimulating factor (MCSF) Biomarker Activity (AID 2283060); settings: primary human foreskin fibroblasts; actives raise or lower the signal
Outline: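 Human foreskin fibroblast primary cultures; M-CSF measured by ELISA 24 hours after chemical dosing. Bidirectional fitting relative to DMSO, with overt cytotoxicity tracked by parallel SRB total-protein staining (0.1% SRB, 10% TCA fixation, 560 nm).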

[19] = BSK_hDFCGF_Proliferation: Cell Proliferation Assessment in the BioMAP Diversity Plus: hDFCGF Assay (AID 2283059); settings: primary human foreskin fibroblasts;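 also: curves fitted for both rise and fall of signal versus DMSO baseline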
Outline: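 Total protein read at 560 nm after 0.1% SRB staining of TCA-fixed human skin fibroblasts, […]. Activity is fitted in both directions relative to DMSO as baseline.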

[20] = read-out: Collagen III, COL3A1 (gene 1281); test: BSK_hDFCGF_CollagenIII: BioMAP Diversity Plus: hDFCGF Assay for Collagen III Biomarker Activity (AID 2283056); settings: primary human foreskin fibroblasts; actives raise or lower the signal
Outline: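 Human foreskin fibroblast primary cultures sampled 24 h after dosing; Collagen III quantified by ELISA. Signal fitted bidirectionally against DMSO baseline.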

Measured: AC50

CC(C)(C)CC(C)(C)c1ccc(O)c(-n2nc3ccccc3n2)c1
inactive: [1] | [2] | [6] | [8] | [10] | [12] | [14] | [15] | [17]
active: [3] 15.7 µM | [4] 28.8 µM | [5] 20 µM | [7] 29.8 µM | [9] 32.4 µM | [11] 22.7 µM | [13] 14.6 µM | [16] 14.2 µM | [18] 5.47 µM

O=C(OCCOCCOC(=O)c1ccccc1)c1ccccc1
inactive: [1] | [2] | [3] | [4] | [5] | [6] | [7] | [8] | [9] | [10] | [11] | [12] | [13] | [14] | [15] | [16] | [17] | [19] | [18]

CC(=O)NC1(c2cccc(F)c2)CCN(CC[C@@]2(c3ccc(Cl)c(Cl)c3)CN(c3ccccc3)C(=O)CO2)CC1
active: [1] 16.6 µM | [3] 28.2 µM | [5] 4.58 µM | [7] 27.3 µM | [10] 23.8 µM | [11] 26.1 µM | [13] 28.2 µM | [14] 16.6 µM | [20] 6.66 µM | [18] 24.5 µM
inactive: [2] | [4] | [6] | [8] | [9] | [12] | [15] | [16]

NC(=O)N1C(=O)C(C(=O)c2cc(Cl)cs2)c2cc(F)c(Cl)cc21 (stereo not given)
active: [1] 2.33 µM | [3] 14.1 µM | [6] 7.46 µM | [7] 27.4 µM | [10] 23.8 µM | [13] 5.92 µM | [14] 27.3 µM | [15] 5.41 µM | [19] 1.54 µM | [18] 2.1 µM
inactive: [2] | [4] | [5] | [8] | [9] | [11] | [12] | [16]

CCC(=C(c1ccc(O)cc1)c1ccc(OCCN(C)C)cc1)c1ccccc1
inactive: [11] | [16]
active: [1] 8.8 µM | [2] 24.4 µM | [3] 17.4 µM | [4] 18.4 µM | [5] 22.7 µM | [6] 24 µM | [7] 9.11 µM | [8] 24.8 µM | [9] 22.8 µM | [10] 22.2 µM | [12] 15.8 µM | [13] 10.5 µM | [14] 20.3 µM | [15] 22.3 µM | [20] 7.58 µM | [18] 10.2 µM

CCCCCCCC(=O)O
inactive: [1] | [2] | [3] | [4] | [5] | [6] | [7] | [8] | [9] | [10] | [11] | [12] | [13] | [14] | [15] | [20] | [16] | [18]

ClC1=C(Cl)C(Cl)(Cl)C(Cl)=C1Cl
inactive: [11] | [16]
active: [1] 6.77 µM | [2] 9.09 µM | [3] 4.27 µM | [4] 6.59 µM | [5] 5.87 µM | [6] 7.68 µM | [7] 2.76 µM | [8] 7.3 µM | [9] 6.33 µM | [10] 7.64 µM | [12] 1.92 µM | [13] 9.62 µM | [14] 6.99 µM | [15] 5.1 µM | [17] 17 µM | [18] 9.09 µM

N#C[C@@H]1CC(F)(F)CN1C(=O)CNC1CC2CCC(C1)N2c1ncccn1 (stereo not given in full)
inactive: [1] | [2] | [3] | [4] | [5] | [6] | [7] | [8] | [9] | [10] | [11] | [12] | [13] | [14] | [15] | [16] | [17] | [19] | [18]

C=C(C)C(=O)OCCC(F)(F)C(F)(F)C(F)(F)C(F)(F)C(F)(F)C(F)(F)F
inactive: [2] | [3] | [4] | [5] | [6] | [7] | [8] | [9] | [10] | [11] | [12] | [13] | [14] | [15] | [16] | [17] | [18]
active: [3] 20 µM | [5] 12.1 µM | [7] 13.5 µM | [18] 23.2 µM

OC1CCCCC1
active: [2] 14.8 µM | [9] 23.1 µM
inactive: [1] | [3] | [4] | [5] | [6] | [7] | [8] | [10] | [11] | [12] | [13] | [14] | [15] | [20] | [16] | [17] | [18]

CC[C@H](c1ccc(O)cc1)[C@@H](CC)c1ccc(O)cc1
active: [7] 20 µM | [13] 24.1 µM | [15] 27.4 µM | [20] 15.1 µM | [17] 37.8 µM | [19] 18.8 µM | [18] 29.7 µM
inactive: [2] | [3] | [4] | [5] | [6] | [8] | [9] | [10] | [11] | [12] | [14] | [16]
